Data as given in PubChem BioAssay (Tox21).
Results filed as inconclusive are left out. A call without a number means that no potency is given here. The source made the active and inactive calls. Calls follow the shape of the dose curve; as a rule, active = well fitted cell-killing curve with a large enough effect in the repeat runs; inconclusive = weak or mixed curves, or effect the other way; inactive = flat fitted curve, though single readings scatter.

Experiment: cAMP Responsive Elements (CRE) small molecule antagonists, cell-based qHTS assay: qHTS cell viability counter screen (AID 2060913); also: nearly all actives have a fitted effect of over 40% in size
Conditions: CRE-bla HEK293T viability, CellTiter-Glo luminescence, 5 h; series mostly up to 92.4 µM
In short: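 HEK293T CRE-bla, 2,000 cells/well, 18 h preincubation; cpd in DMSO + NKH477 0.25 uM final, 3 h 37 C/5% CO2; LiveBLAzer 2 h RT, then CellTiter-Glo 30 min RT, luminescence.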
Potency is read from the fitted curve at half-maximal effect.

SMILES	Potency
O=C(Nc1ccccc1)OCC(CN1CCCCC1)OC(=O)Nc1ccccc1 (stereo unspecified)	inactive
NC(=O)Cn1c(=O)cc(CCN2CCN(c3nccc4sccc34)CC2)c2ccc(F)cc21	inactive
Nc1ccc(N)c2c1C(=O)c1ccccc1C2=O	inactive
CCOC(OCC)C(=O)c1ccccc1	inactive
COc1cc(C)nc(-n2nc(C)cc2OC)n1	inactive
C=C1CC[C@H](O)CC1=C/C=C1\CCC[C@]2(C)[C@@H]([C@H](C)/C=C/[C@H](C)C(C)C)CC[C@@H]12	inactive
O=S(=O)(O)CCO	inactive
COc1ccc(-c2coc3cc(O)ccc3c2=O)cc1	inactive
CC(=O)Nc1ccc(N)cc1	inactive
O=C(CCOCCOCCOCCOCCC(=O)Nc1c(I)cc(I)c(C(=O)O)c1I)Nc1c(I)cc(I)c(C(=O)O)c1I	inactive
CC(=O)OCCC(C)C	inactive
FC(F)(F)c1ccccc1	inactive
CC(C)[C@@H]1CC[C@@H](C)CC1=O	inactive
C=CC1CC2C=CC1C2 (stereo unspecified)	inactive
CC1(C)C2=CCCC(C)(C)[C@]23CC[C@H]1C3	inactive
CCCCCCCCCCCC(=O)NCCCN(C)C	61.1 µM (active)
O=C(CCCN1CCC(O)(c2cccc(C(F)(F)F)c2)CC1)c1ccc(F)cc1	inactive
O=C(O)CNC(=O)c1ccccc1	inactive
CCCCCCCCCCCCCCCCCCN(C)C	inactive
C[C@H](CCC(=O)O)[C@H]1CC[C@H]2[C@@H]3C(=O)C[C@@H]4CC(=O)CC[C@]4(C)[C@H]3CC(=O)[C@]12C	inactive
CCc1ccc(C(=O)C(C)CN2CCCCC2)cc1 (stereo unspecified)	inactive
